# Results published in PubChem BioAssay (NCI).
# About 83,000 compounds went through this panel and 20% of them were active in at least one assay; those are over-represented in the sample as a whole.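 Activity criterion: percent growth below 10, measured after cells in 96-well plates were exposed to a single compound concentration for 48 hours.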 Unmarked numbers belong to inactive results. The source made the active and inactive calls.
# Assays:
# Test in all cases: NCI-60 one-dose screen, 48 h (100 = growth as untreated, 0 = no growth, -100 = all killed)
# Conditions in all cases: 10 µM unless noted
# [1] = system: SK-MEL-2 melanoma
# [2] = system: EKVX NSCLC
# [3] = system: SN12C renal
# [4] = system: UO-31 renal
# [5] = system: TK-10 renal
# [6] = system: CAKI-1 renal
# [7] = system: A498 renal
# [8] = system: CCRF-CEM leukemia
# [9] = system: MOLT-4 leukemia
# [10] = system: ACHN renal
Structure (SMILES),growth [1] [%],growth [2] [%],growth [3] [%],growth [4] [%],growth [5] [%],growth [6] [%],growth [7],growth [8] [%],growth [9] [%],growth [10]
C=CC(=O)N1CCN(c2cccc(Oc3nccc(Nc4nnc(-c5ccc(Br)cc5)s4)n3)c2)CC1,54.7,93.9,78.7,66.7,111,38.9,79.7%,69.5,70.6,
CC(=O)O[C@@H]1C[C@]2(C(C)C)O[C@@]1(C)[C@@H]1CCC(C)=C1[C@@H]2OC(=O)/C=C/c1ccccc1,89.7,83.5,48.4,60.5,95.4,71.3,-4.32% (active),84.9,83.8,
O=C1NC(=O)C(Cc2ccc(OCc3ccc(-c4ccc(Cl)cc4Cl)cc3)cc2)S1 (stereo unspecified),49.8,37.8,59.5,34.1,72.9,32.7,83.4%,42.2,17,
Cc1ccc2c(Cn3cc(CSc4nc5ccccc5o4)nn3)cc(=O)oc2c1,106,92.1,102,91.1,122,100,90%,93.4,108,103%
C=CCOC(=O)Nc1cccn([C@H](Cc2ccccc2)C(=O)NCCC(C)C)c1=O,115,104,98.7,88.7,111,89.8,114%,77.1,93.6,
CC(C)(C)CC(C)(C)NC(=O)Nc1ncccc1OCc1ccccc1,83.5,93.3,89.5,73.9,96.3,80.2,92.7%,94.2,89.1,
CCCCNCCCCCNc1cc(OC)cc2cccnc12,106,106,97.6,63.1,100,114,87.9%,106,100,
CCCOC(=O)Nc1nc2ccc(SCC(C)C)cc2s1,48.6,52.3,44.4,,50.4,49.1,40.8%,22.9,33.8,51.9%
N#CC1=C(c2ccccc2)Nc2c(c(-c3ccc(Cl)cc3)nn2-c2ccccc2)C12C(=O)Nc1ccc(Cl)cc12 (stereo unspecified),94.8,61.6,84.9,,73.7,44.5,69%,61.4,52.5,80.6%
CC1=C2[C@@H](CC1)[C@]1(C)O[C@@](C(C)C)(C[C@H]1OC(=O)[C@H](C)O)[C@H]2OC(=O)/C=C/c1ccccc1,80.6,66.1,45.7,,90.1,60.5,-66.1% (active),85.8,62.8,8.57% (active)
